# Results from the supplement of paper PMC6522484.
# ± gives the standard deviation of the averaged measurements.
# Assays:
# DLD1 [1] = experiment: cell viability (CellTiter-Glo) relative to plate median (fraction of plate median); higher = more viable cells; details: 5 µM; treatment time 24 h; reporter: 7TFP
# In short: (§1)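 Values are well luminescence normalised to the plate median, from either a firefly luciferase or a CellTiterGlo readout on parallel plates. The cells, colorectal cancer lines stably transduced with lentiviral 7TFP or TCF4/Wnt firefly luciferase reporters, were treated with library compounds at a final 5 µM for 24 h. The mean of two independent replicates is listed.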
# HCT116 = experiment: as above; details: 5 µM; treatment time 24 h; reporter: TCF4/Wnt
# In short: as §1
# SW480 [2] = experiment: as above; details: 5 µM; treatment time 24 h; reporter: 7TFP
# In short: as §1
# DLD1 [3] = experiment: TCF/Wnt firefly luciferase reporter signal relative to plate median (fraction of plate median); higher = higher Wnt reporter signal; details: 5 µM; treatment time 24 h; reporter: 7TFP
# In short: as §1
# SW480 [4] = experiment: as above; details: 5 µM; treatment time 24 h; reporter: 7TFP
# In short: as §1
SMILES,cell viability (DLD1 [1]),cell viability (HCT116),cell viability (SW480 [2]),TCF/Wnt firefly luciferase reporter signal (DLD1 [3]),TCF/Wnt firefly luciferase reporter signal (SW480 [4])
CC(C)/C(O)=C1/C(=O)O[C@@H](c2ccoc2)[C@]2(C)C(O)[C@@H](O)[C@@]34OC5(C)OC67CC(C)(C(O)[C@]6(O)[C@@H](O)[C@]3(O5)C12)[C@H](CC(=O)O)[C@]74C (stereo not given in full),0.869 ± 0.11,0.985 ± 0.05,1 ± 0.026,1.04 ± 0.028,1.02 ± 0.042
O=c1c(O)cccc2cc(O)c(O)c(O)c12,1.06 ± 0.057,0.914 ± 0.056,1.01 ± 0.037,1.04 ± 0.014,0.944 ± 0.094
C[C@H](CCC(=O)O)[C@H]1CC[C@H]2[C@@H]3[C@@H](O)C[C@@H]4C[C@H](O)CC[C@]4(C)[C@H]3CC[C@]12C,0.966 ± 0.029,1.01 ± 0.025,0.958 ± 0.028,0.89 ± 0.061,1.02 ± 0.09
COc1ccc(C(=O)/C=C/c2ccccc2)cc1,0.964 ± 0.0028,0.977 ± 0.0085,0.972 ± 0.069,0.936 ± 0.04,0.944 ± 0.15
CC[n+]1c(-c2ccccc2)c2cc(N)ccc2c2ccc(N)cc21,1.1 ± 0.014,1.1 ± 0.057,1.22,0.96 ± 0.085,1.08 ± 0.12
OCCc1ccccc1,0.986,0.995 ± 0.05,0.959 ± 0.03,1.16 ± 0.085,1.12 ± 0.092
Cc1occc(=O)c1O,0.962 ± 0.0099,0.973 ± 0.039,0.936 ± 0.021,0.938 ± 0.1,0.85 ± 0.042
CC(C)CCCC(C)C1CCC2C3CCC4CCCCC4(C)C3CCC12C (stereo not given),1,0.997 ± 0.033,0.9585 ± 0.00071,0.94 ± 0.042,1.02 ± 0.014
COc1cc2ccc(=O)oc2cc1O,1.09 ± 0.064,1.09,1.12 ± 0.085,0.999 ± 0.059,0.892 ± 0.12
CC[N+](CC)(CC)CCOc1cccc(OCC[N+](CC)(CC)CC)c1OCC[N+](CC)(CC)CC,0.9365 ± 0.0021,0.972 ± 0.017,0.945 ± 0.093,0.989 ± 0.1,0.873 ± 0.21
O=c1cccc2ccc(O)c(O)c2c1O,0.975 ± 0.012,0.994 ± 0.11,0.966 ± 0.033,0.994 ± 0.079,1.06 ± 0.042
CC(=O)N[C@@H](CC(C)C)C(=O)O,1.04 ± 0.014,1.04 ± 0.093,0.966 ± 0.062,1.03 ± 0.18,1.13 ± 0.057
NC(=O)NO,1.06 ± 0.09,1.05 ± 0.042,1.09 ± 0.028,1.03 ± 0.11,1.03 ± 0.12
CC(=O)O[C@@H]1CC2C(C)(C)[C@H](O)C[C@H](O)[C@@]2(C)C2CC[C@]3(C)C(=CC(=O)O[C@@H]3c3ccoc3)[C@]21C (stereo not given in full),0.961 ± 0.098,0.982 ± 0.097,0.982 ± 0.011,1.07 ± 0.099,0.948 ± 0.088
CC=CC(=O)N(CC)c1ccccc1C,0.931 ± 0.093,1.05 ± 0.028,1.01 ± 0.021,0.953 ± 0.081,0.8525 ± 0.0078
